Screening results (PubChem)
Dicer processing = blocks human Dicer maturation of pre-miR-21; 6% of 47,000 active; z-score at 25 µM; cat-ELCCA pre-miR-21 Dicer processing, chemiluminescence; hits give high values; in the data active = z-score above about 3, passing the limit was not always enough;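 also: higher signal means more uncleaved substrate so more Dicer inhibition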
Numbers stand for hits; - = inactive. Only a selection was taken, and hits are over-represented in it overall.

SMILES	Dicer processing
O=C(O)CS(=O)(=O)/C=C/c1ccccc1	19
COc1ccc2[nH]c(C)c(CN3CCC(C)CC3)c(=O)c2c1	3.48
COc1ccc(-c2nc(N(C)c3ccccc3)[nH]c(=O)c2C#N)cc1	-
CCCCCCSc1nnc2c(n1)OC(C)N(C(C)=O)c1ccccc1-2 (stereo unspecified)	-
COc1ccc(NC(=O)N2c3ccccc3Sc3ccccc32)c(OC)c1	-
Clc1ccc(CSc2nsc(SCc3ccc(Cl)cc3)n2)cc1	-
CC(=O)N/C(=C/c1ccc(C)c(C)c1)C(=O)O	-
Cc1ccc(S(=O)(=O)Oc2c(Cc3ccccc3)c(=O)n(C)c3ccccc23)cc1	3.8
COCCCNC(=S)NNC(=S)Nc1cccc(C(F)(F)F)c1	-
Cc1ccc(-c2cc(=O)c3c(=O)n(-c4ccccc4)[nH]c3[nH]2)cc1	-
Cc1ccc(N2CCn3c2nc2c3c(=O)n(CC(=O)O)c(=O)n2C)cc1	-
CCCn1c(SCCO)nc2ccccc21	-
O=C(O)CCCN1C(=O)C(=O)/C(=C(/O)c2ccccc2)C1c1ccc(Br)cc1 (stereo unspecified)	3.9
CC1CCN(C(=O)Cn2cc(C(=O)C3CC3)c3ccccc32)CC1	5.1
Cc1cccn2cc(-c3ccc(NS(=O)(=O)c4ccc(Cl)cc4)cc3)nc12	6
COC(=O)c1ccc(C2Nc3c(C)cc(C)cc3-c3cc(C)nn32)cc1 (stereo unspecified)	-
COc1ccc(-c2ncnn2-c2sc3c(c2C#N)CCCC3)cc1OC	-
O=C(O)CCCC(=O)N1N=C(c2ccccc2)CC1c1ccccc1F (stereo unspecified)	-
Cc1c(CN2CCc3ccccc3C2)sc2ccccc12	4.8
N=C(N)SCc1cccc(Cl)c1	-
CC(C)(C)NC(=O)c1cc2nc3c(c(C(F)(F)F)n2n1)CCc1ccccc1-3	3.58
O=[N+]([O-])c1ccc2nc(-c3ccccc3)c(-c3ccccc3)nc2c1	-
CC(C)OC(=O)c1cnn2c(C(F)(F)F)cc(-c3ccc(F)cc3)nc12	4.7
Cc1cc(NC(=O)CC2(CC(=O)O)CCCC2)n(C)n1	3.4
CS(=N)c1ccsc1 (stereo unspecified)	-
SMILES	Dicer processing
CCc1ccc(C2C(C(=O)OCCOC)=C(C)Nc3nc4ccccc4n32)cc1 (stereo unspecified)	-
COc1ccc(-c2nc(-c3ccccc3)no2)cc1OC	-
O=c1[nH]c2ccccc2c2ccccc12	-
N#Cc1c(NC(=O)COc2ccc(Cl)cc2)sc2c1CCCC2	-
c1ccc(Nc2nnc(-c3cccc4ccccc34)o2)cc1	-
CSC(=Nc1ccccc1F)N1CCCCC1	4.8
CCCOc1ccc(Br)cc1C1C(C(=O)OC)=C(C)Nc2nnnn21 (stereo unspecified)	-
Cc1ccc(C(CC(=O)c2ccco2)SCCO)cc1 (stereo unspecified)	-
Cc1ccc2ncnc(NC(CC(C)C)C(=O)O)c2c1 (stereo unspecified)	-
COc1cc(-n2c(SCC(=O)c3ccccc3)nc3ccccc3c2=O)c(OC)cc1Cl	-
CN1N=C2c3ccccc3CCC2C1c1ccc(F)cc1 (stereo unspecified)	-
CCOc1ccc2nc(NC(=O)c3ccc([N+](=O)[O-])o3)sc2c1	-
CCOc1ccc(C2c3c(oc4ccc(C)cc4c3=O)C(=O)N2c2nccs2)cc1OC (stereo unspecified)	-
C=CCN1C(=O)C(O)(CC(=O)c2c(C)cc(C)cc2C)c2ccccc21 (stereo unspecified)	-
COc1ccc(S(=O)(=O)N2CCCN(S(=O)(=O)c3ccc(OC)cc3)CC2)cc1	-
Cc1cc(C)c(S(=O)(=O)Nc2ccc(-c3cn4ccccc4n3)cc2)cc1C	-
CC1=C(C(=O)Nc2ccc(Br)cn2)C(c2ccc(C)cc2)C2=C(CC(C)(C)CC2=O)N1 (stereo unspecified)	-
Cc1onc(-c2ccccc2)c1-c1nc(CSc2ccc(C(F)(F)F)cn2)no1	-
O=C(O)c1ccc2nc(CCc3ccccc3)[nH]c2c1	-
COc1ccc(Cl)cc1NC(=O)CC(C)(C)CC(=O)O	-
CCCNC(=O)O/N=C(\N)c1c(-c2c(Cl)cccc2Cl)noc1C	4.5
O=C(NNC(=O)c1ccc(Oc2ccc(C3SCCS3)cc2)o1)c1cccc(Cl)c1	-
Cc1ccc(CSc2nnc(CCN)o2)cc1	-
CCOC(=O)c1c[nH]c2ccccc2c1=O	3.05
CCOc1ccc(N2CCCn3c2nc2c3c(=O)n(CC(=O)O)c(=O)n2C)cc1	-
SMILES	Dicer processing
COc1ccc(N2C(=O)CC(N3CCN(C)CC3)C2=O)cc1 (stereo unspecified)	-
COC(=O)c1cnc(Sc2ccc(Cl)cc2)c([N+](=O)[O-])c1	-
Cc1onc(-c2c(Cl)cccc2Cl)c1NC(=O)Oc1ccc(F)cc1Cl	-
CC(=O)c1cc([N+](=O)[O-])c(SCCO)s1	-
CCOC(=O)c1c(C)nsc1NC(=O)Oc1ccccc1	-
COc1ccc(NC(=O)c2scc(S(=O)(=O)C(C)C)c2N)cc1	-
Cc1cc(-c2onc(C)c2-c2noc(C)n2)no1	-
FC(F)(F)c1cccc(Oc2ccc3nnc(-c4ccccc4)n3n2)c1	-
COc1cc(C2SCCS2)cc(Br)c1Oc1ccc([N+](=O)[O-])cn1	-
CC1=C(C(=O)OCCOc2ccccc2)C(c2ccc(O)cc2)C2=C(CC(c3ccccc3)CC2=O)N1 (stereo unspecified)	-
CCOc1ccc(/C=C/c2nc(-c3cccc(C)c3)no2)cc1OCC	-
